Laboratory results from PubChem BioAssay (Tox21).
Inconclusive results are not listed. Activity calls are given as the source filed them. Unless noted, calls come from the whole dose curve; as a rule, active = well fitted curve in the direction sought with a large enough effect in the repeat runs; inconclusive = weak or mixed curves; inactive = no such curve, though single readings can be large; an effect the other way counts as inactive or inconclusive.

Experiments:
[1] = target: Aryl hydrocarbon receptor (Homo sapiens) (UniProt P35869); assay: qHTS assay to identify small molecule that activate the aryl hydrocarbon receptor (AhR) signaling pathway (AID 743085);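 note: HG2L7.5c1 human HepG2 liver cells with stably integrated DRE-driven firefly reporter; series mostly up to about 70 µM; nearly all actives have a fitted effect of over 15% in size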
How it was run: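 Luminescence (ONE-Glo) from a dioxin-responsive-element luciferase reporter in HG2L7.5c1 HepG2 cells after 24 hr compound exposure at 37C; viability measured by CellTiter-Fluor fluorescence beforehand.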

[2] = qHTS assay to identify small molecule that activate the aryl hydrocarbon receptor (AhR) signaling pathway - cell viability counter screen (AID 743086);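 note: HepG2 liver cells carrying the AhR DRE luciferase reporter; series mostly up to about 70 µM; nearly all actives have a fitted effect of over 45% in size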
How it was run: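 Cytotoxicity counter screen: CellTiter-Fluor signal (30 min, 37 C) in 4000 HepG2 cells/well carrying the DRE-luciferase reporter, following 24 h compound exposure at 37 C.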

[3] = target: Peroxisome proliferator-activated receptor gamma (Homo sapiens) (UniProt P37231); assay: qHTS assay to identify small molecule agonists of the peroxisome proliferator-activated receptor gamma (PPARg) signaling pathway (AID 743094; active = well fitted activation curve with a large enough effect in the signal ratio in the repeat runs, not every such curve was filed as active; the % refers to the signal ratio)
How it was run: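 Cells from the PPARg UAS-bla HEK293H line are plated and incubated 5 h at 37C. Compounds in DMSO are pinned in and left 17 h at 37C. LiveBLAzer B/G substrate is then added for 1 h at room temperature before fluorescence is measured.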

[4] = target: Peroxisome proliferator-activated receptor gamma (Homo sapiens) (UniProt P37231); assay: qHTS assay to identify small molecule antagonists of the peroxisome proliferator-activated receptor gamma (PPARg) signaling pathway (AID 743191; calls by dose curve; note: series mostly up to about 63 µM; nearly all actives have a fitted effect of over 30% in size)
How it was run: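 Beta-lactamase reporter under UAS control in HEK293H PPARg-bla cells; compound treatment 17 h at 37C. Read-out: fluorescence intensity after 1 h room-temperature incubation with LiveBLAzer B/G FRET substrate.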

[5] = qHTS assay to identify small molecule antagonists of the peroxisome proliferator-activated receptor gamma (PPARg) signaling pathway - cell viability counter screen (AID 743194); note: nearly all actives have a fitted effect of over 55% in size
How it was run: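 Viability was measured as CellTiter-Glo luminescence in GeneBLAzer PPARg UAS-bla HEK293H cells. These cells had been exposed 17 h at 37 C to compounds together with rosiglitazone at 50 nM final, with the beta-lactamase readout taken in the same wells.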

[6] = qHTS assay for small molecule agonists of the antioxidant response element (ARE) signaling pathway (AID 743202; active = well fitted activation curve with a large enough effect in the signal ratio in the repeat runs, not every such curve was filed as active; the % refers to the signal ratio)
How it was run: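 Beta-lactamase reporter activity, read as fluorescence intensity, reflects ARE/Nrf2 pathway induction in HepG2 cells after 16 h compound exposure at 37 C; substrate loading was 2 h at room temperature.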

[7] = qHTS assay for small molecule agonists of the antioxidant response element (ARE) signaling pathway - cell viability counter screen (AID 743203; calls by dose curve; note: nearly all actives have a fitted effect of over 55% in size)
How it was run: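 Cytotoxicity was tested in parallel with the ARE reporter screen. ARE-bla HepG2 cells were exposed to compounds for 16 hrs, and viability was taken from CellTiter-Glo luminescence.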

[8] = qHTS assay to identify small molecule agonists of the peroxisome proliferator-activated receptor delta (PPARd) signaling pathway - cell viability counter screen (AID 743211); note: nearly all actives have a fitted effect of over 55% in size
How it was run: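 Viability was measured as CellTiter-Glo luminescence (30 min, room temperature) in the same wells as the beta-lactamase readout. GeneBLAzer PPARd UAS-bla HEK293H cells received compound after 5 h plating and were incubated 17 h at 37 C.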

[9] = qHTS assay to identify small molecule antagonists of the peroxisome proliferator-activated receptor delta (PPARd) signaling pathway - cell viability counter screen (AID 743213); note: nearly all actives have a fitted effect of over 50% in size
How it was run: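 PPARd-bla HEK293H cells were treated with compounds plus agonist L165041 (300 nM final) for 17 h at 37 C. Viability was then read in the same wells by CellTiter-Glo luminescence after 30 min at room temperature.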

[10] = qHTS assay to identify small molecule agonists of the farnesoid-X-receptor (FXR) signaling pathway - cell viability counter screen (AID 743218); note: nearly all actives have a fitted effect of over 45% in size
How it was run: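 Cells were seeded, left 5 h at 37 C and 5% CO2, then dosed with compound in DMSO for 16 h. After the beta-lactamase FRET read, CellTiter-Glo was added and luminescence measured 30 min later.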

[11] = qHTS assay to identify small molecule antagonists of the farnesoid-X-receptor (FXR) signaling pathway - cell viability counter screen (AID 743221; active = well fitted cell-killing curve with a large enough effect in the repeat runs, not every such curve was filed as active; note: nearly all actives have a fitted effect of over 50% in size)
How it was run: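 Cytotoxicity counter screen run in the FXR-bla reporter wells: HEK 293T cells exposed to compound with 50 uM (final) chenodeoxycholic acid for 16 h, 37 C, then viability measured by CellTiter-Glo luminescence after 30 min, room temperature.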

[12] = qHTS assay to identify small molecule agonists of the vitamin D receptor (VDR) signaling pathway - cell viability counter screen (AID 743224); note: series mostly up to about 63 µM; nearly all actives have a fitted effect of over 50% in size
How it was run: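 Cells: VDR-bla, 2,000/well, settled 4 h. Treatment: compounds in DMSO, 16 h, 37C/5% CO2. Readout: CellTiter-Glo luminescence after 30 min RT.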

[13] = target: Peroxisome proliferator-activated receptor delta (Homo sapiens) (UniProt Q03181); assay: qHTS assay to identify small molecule antagonists of the peroxisome proliferator-activated receptor delta (PPARd) signaling pathway (AID 743215; active = well fitted inhibition curve with a large enough effect in the signal ratio in the repeat runs, not every such curve was filed as active; the % refers to the signal ratio;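 note: cells stimulated with agonist L165041 at 300 nM final during compound exposure; series mostly up to about 62 µM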)
How it was run: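 Cells: HEK293H with a UAS-driven beta-lactamase reporter responsive to PPARd. Compounds were co-added with L165041 (300 nM, final) and incubated 17 h at 37 C before a 2 h room-temperature FRET substrate step and fluorescence reading.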

[14] = target: Vitamin D3 receptor (Homo sapiens) (UniProt P11473); assay: qHTS assay to identify small molecule agonists of the vitamin D receptor (VDR) signaling pathway (AID 743222; calls by dose curve)
How it was run: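 Cells carrying a VDR-driven beta-lactamase reporter are seeded at 2,000 per well and rested 4 h. Compounds in DMSO are added for 16 h at 37C, and FRET substrate fluorescence is measured after 2 h at room temperature.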

[15] = target: Vitamin D3 receptor (Homo sapiens) (UniProt P11473); assay: qHTS assay to identify small molecule antagonists of the vitamin D receptor (VDR) signaling pathway (AID 743223; active = well fitted inhibition curve with a large enough effect in the signal ratio in the repeat runs, not every such curve was filed as active; the % refers to the signal ratio)
How it was run: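 Antagonist mode: compound added to VDR-bla cells alongside agonist 1alpha,25-dihydroxyvitamin D3 (3 nM final), incubation 16 h at 37C. Read-out is LiveBLAzer FRET fluorescence, 2 h at room temperature.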

[16] = qHTS assay for small molecule activators of the heat shock response signaling pathway (AID 743210; active = well fitted activation curve with a large enough effect in the signal ratio in the repeat runs, with a control signal flat, not every such curve was filed as active; the % refers to the signal ratio;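 note: HeLa cells with beta-lactamase reporter driven by heat shock elements; series mostly up to about 63 µM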)
How it was run: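 Fluorescence from a cleaved B/G FRET substrate (2.5 h, room temp) reports HSE-driven beta-lactamase in HeLa cells treated 5 h at 37 C with DMSO-dissolved compounds.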

[17] = target: Peroxisome proliferator-activated receptor delta (Homo sapiens) (UniProt Q03181); assay: qHTS assay to identify small molecule agonists of the peroxisome proliferator-activated receptor delta (PPARd) signaling pathway (AID 743212; calls by dose curve)
How it was run: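 Steps: seed PPARd-bla HEK293H cells; incubate 5 h, 37 C, 5% CO2; add compounds in DMSO; incubate, 37 C; add LiveBLAzer B/G FRET substrate; hold 2 h at room temperature; measure fluorescence.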

[18] = target: Bile acid receptor (Homo sapiens) (UniProt Q96RI1); assay: qHTS assay to identify small molecule antagonists of the farnesoid-X-receptor (FXR) signaling pathway (AID 743217; active = well fitted inhibition curve with a large enough effect in the signal ratio in the repeat runs, not every such curve was filed as active; the % refers to the signal ratio)
How it was run: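 Cells carrying a UAS-driven beta-lactamase reporter (GeneBLAzer FXR-UAS-bla HEK 293T) were plated and rested 5 h at 37 °C. Compounds in DMSO were added alongside chenodeoxycholic acid agonist at 50 uM final and left 16 h at 37 °C before FRET substrate readout.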

[19] = target: Bile acid receptor (Homo sapiens) (UniProt Q96RI1); assay: qHTS assay to identify small molecule agonists of the farnesoid-X-receptor (FXR) signaling pathway (AID 743220; active = well fitted activation curve with a large enough effect in the signal ratio in the repeat runs, not every such curve was filed as active; the % refers to the signal ratio)
How it was run: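 FXR-UAS-bla HEK 293T cells carrying a UAS-driven beta-lactamase reporter were plated for 5 h at 37C/5% CO2, then exposed to DMSO-dissolved Tox21 10K compounds for 16 h at 37C. A LiveBLAzer B/G FRET substrate was loaded for 2 h at room temperature before fluorescence reading.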

[20] = qHTS assay for small molecule activators of the heat shock response signaling pathway - cell viability counter screen (AID 743209); note: nearly all actives have a fitted effect of over 50% in size
How it was run: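 Cytotoxicity counter screen run in parallel with the HSE beta-lactamase reporter, using the same wells. HeLa HSE-bla cells received compound for 5 h at 37 C; ATP-based CellTiter-Glo luminescence was measured after 30 min at room temperature.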

Measured: Potency

Chain of Peroxisome proliferator-activated receptor delta (Homo sapiens) (Q03181 whole entry, looked up): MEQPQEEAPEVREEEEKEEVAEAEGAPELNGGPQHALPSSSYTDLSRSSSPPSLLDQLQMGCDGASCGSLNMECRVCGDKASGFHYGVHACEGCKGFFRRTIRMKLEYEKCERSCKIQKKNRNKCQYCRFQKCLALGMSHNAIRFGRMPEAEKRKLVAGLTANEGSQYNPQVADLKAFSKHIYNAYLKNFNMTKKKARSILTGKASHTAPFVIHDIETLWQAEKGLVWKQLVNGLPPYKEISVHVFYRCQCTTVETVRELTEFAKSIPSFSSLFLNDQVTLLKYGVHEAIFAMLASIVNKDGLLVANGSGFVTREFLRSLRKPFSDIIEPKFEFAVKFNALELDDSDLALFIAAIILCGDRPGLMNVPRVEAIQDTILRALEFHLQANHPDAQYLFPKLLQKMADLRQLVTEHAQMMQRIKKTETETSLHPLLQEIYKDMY
Chain of Aryl hydrocarbon receptor (Homo sapiens) (P35869 whole entry, looked up): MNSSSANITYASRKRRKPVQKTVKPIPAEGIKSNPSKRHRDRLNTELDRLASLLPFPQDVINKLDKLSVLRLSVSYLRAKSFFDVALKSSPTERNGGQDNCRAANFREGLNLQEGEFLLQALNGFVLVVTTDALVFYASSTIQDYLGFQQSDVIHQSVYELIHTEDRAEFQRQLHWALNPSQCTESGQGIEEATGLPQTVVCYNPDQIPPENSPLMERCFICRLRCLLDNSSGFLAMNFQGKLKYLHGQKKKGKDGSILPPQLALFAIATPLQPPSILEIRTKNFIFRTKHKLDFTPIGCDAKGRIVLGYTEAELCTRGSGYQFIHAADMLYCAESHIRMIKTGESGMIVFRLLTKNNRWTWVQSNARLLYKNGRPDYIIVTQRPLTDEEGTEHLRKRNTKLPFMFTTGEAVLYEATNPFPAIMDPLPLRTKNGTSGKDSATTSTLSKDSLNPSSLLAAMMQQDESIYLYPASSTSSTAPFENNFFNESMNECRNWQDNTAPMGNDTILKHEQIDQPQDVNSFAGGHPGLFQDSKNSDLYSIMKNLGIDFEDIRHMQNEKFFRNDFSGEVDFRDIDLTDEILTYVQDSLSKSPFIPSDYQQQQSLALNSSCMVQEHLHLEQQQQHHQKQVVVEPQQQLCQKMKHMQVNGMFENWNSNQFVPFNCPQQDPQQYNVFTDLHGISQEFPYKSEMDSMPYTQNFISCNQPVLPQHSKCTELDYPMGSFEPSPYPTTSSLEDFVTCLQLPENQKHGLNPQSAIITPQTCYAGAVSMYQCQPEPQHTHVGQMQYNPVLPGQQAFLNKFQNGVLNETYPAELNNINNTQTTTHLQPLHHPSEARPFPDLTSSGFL
Chain of Peroxisome proliferator-activated receptor gamma (Homo sapiens) (P37231 whole entry, looked up): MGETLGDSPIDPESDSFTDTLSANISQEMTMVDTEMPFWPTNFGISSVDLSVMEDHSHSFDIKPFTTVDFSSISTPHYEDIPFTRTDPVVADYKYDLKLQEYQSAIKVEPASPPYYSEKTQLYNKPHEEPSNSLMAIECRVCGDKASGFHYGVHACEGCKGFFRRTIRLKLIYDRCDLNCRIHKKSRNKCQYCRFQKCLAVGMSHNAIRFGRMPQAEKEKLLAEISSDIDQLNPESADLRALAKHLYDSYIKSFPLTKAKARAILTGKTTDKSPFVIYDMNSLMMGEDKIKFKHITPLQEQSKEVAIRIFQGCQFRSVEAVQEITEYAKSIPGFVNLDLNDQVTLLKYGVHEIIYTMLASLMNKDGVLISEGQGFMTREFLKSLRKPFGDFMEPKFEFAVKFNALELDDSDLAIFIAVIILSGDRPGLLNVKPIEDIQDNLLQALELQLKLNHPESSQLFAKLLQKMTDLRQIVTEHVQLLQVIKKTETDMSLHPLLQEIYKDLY
Chain of Vitamin D3 receptor (Homo sapiens) (P11473 whole entry, looked up): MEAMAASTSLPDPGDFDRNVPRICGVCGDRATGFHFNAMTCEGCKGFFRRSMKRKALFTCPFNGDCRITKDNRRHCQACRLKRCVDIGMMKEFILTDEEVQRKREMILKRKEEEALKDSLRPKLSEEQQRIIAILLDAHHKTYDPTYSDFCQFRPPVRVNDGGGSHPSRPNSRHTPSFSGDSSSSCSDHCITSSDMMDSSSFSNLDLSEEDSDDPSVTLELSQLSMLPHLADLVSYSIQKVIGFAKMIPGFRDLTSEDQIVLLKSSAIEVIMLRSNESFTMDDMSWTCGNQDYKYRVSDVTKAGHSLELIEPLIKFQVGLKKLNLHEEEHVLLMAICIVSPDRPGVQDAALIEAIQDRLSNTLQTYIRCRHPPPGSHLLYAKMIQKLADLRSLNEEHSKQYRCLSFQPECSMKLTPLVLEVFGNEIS
Chain of Bile acid receptor (Homo sapiens) (Q96RI1 whole entry, looked up): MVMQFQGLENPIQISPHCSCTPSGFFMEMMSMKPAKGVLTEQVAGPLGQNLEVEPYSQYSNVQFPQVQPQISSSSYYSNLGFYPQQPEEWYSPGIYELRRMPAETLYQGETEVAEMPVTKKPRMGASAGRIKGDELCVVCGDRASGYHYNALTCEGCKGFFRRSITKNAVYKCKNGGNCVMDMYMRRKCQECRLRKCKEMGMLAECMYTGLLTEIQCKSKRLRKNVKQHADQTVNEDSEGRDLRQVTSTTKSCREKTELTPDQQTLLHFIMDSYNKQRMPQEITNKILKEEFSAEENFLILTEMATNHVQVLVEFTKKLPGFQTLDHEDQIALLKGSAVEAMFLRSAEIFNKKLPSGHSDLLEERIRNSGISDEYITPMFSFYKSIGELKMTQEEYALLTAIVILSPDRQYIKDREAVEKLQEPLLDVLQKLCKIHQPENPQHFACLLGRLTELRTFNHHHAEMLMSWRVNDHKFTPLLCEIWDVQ

Brc1cc2ccccc2c2ccccc12
not listed: [13] | [14] | [15] | [16] | [17] | [18] | [19] | [20]
inactive: all other assays above

C1C[C@@H]2[C@H]3CC[C@H](C3)[C@@H]2C1
not listed: [16] | [17] | [18] | [19] | [20]
inactive: all other assays above

Cc1ccccc1N=C(N)Nc1ccccc1C
not listed: [20]
inactive: all other assays above

CC(O)c1ccccc1 (centres undefined)
not listed: [18] | [19] | [20]
inactive: all other assays above

CCC(C)(C)OC
not listed: [14] | [15]
inactive: all other assays above

CCOC(=O)c1ccc(OCCN2C[C@H](O)[C@@H](O)[C@H](O)[C@H]2CO)cc1
not listed: [16] | [18] | [19]
inactive: all other assays above

Cc1ccc(CO)cc1
not listed: [6]
inactive: all other assays above

COc1ccccc1N1CCN(CCCCNC(=O)c2ccc(-c3ccc(C(C)=O)cc3)cc2)CC1
not listed: [6]
inactive: all other assays above

CCCCCCCCCI
not listed: [14] | [15] | [18] | [19]
inactive: all other assays above

OCCOCC#CCOCCO
not listed: [6] | [11] | [13] | [15] | [18] | [19]
inactive: all other assays above

CC(=O)Nc1ccc(C)cc1C
not listed: [16]
inactive: all other assays above

NCCNCCO
inactive: all assays above

CC(C)(C)C(=O)C(=O)O
not listed: [6] | [11] | [15]
inactive: all other assays above

CN1C(C(=O)Nc2ccccn2)=C(O)c2sccc2S1(=O)=O
not listed: [12] | [14] | [15] | [16] | [18] | [19]
inactive: all other assays above

Nc1cccc2c1CN(C1CCC(=O)NC1=O)C2=O (centres undefined)
not listed: [15] | [18] | [19]
inactive: all other assays above

O=C(OC(=O)c1ccccc1)c1ccccc1
not listed: [9] | [15] | [18] | [19]
inactive: all other assays above

CCOC(=O)[C@H](CCc1ccccc1)N[C@@H](C)C(=O)N(CC(=O)O)C1Cc2ccccc2C1
not listed: [8] | [9] | [10] | [11] | [17] | [18] | [19]
inactive: all other assays above

CCC(=O)OC
not listed: [9] | [13] | [17] | [18] | [19]
inactive: all other assays above

CCCCCCCCN
not listed: [6] | [18] | [19]
inactive: all other assays above

CCOC(=O)/C=C/C(=O)OCC
not listed: [6] | [18] | [19]
inactive: all other assays above

OC(CCN1CCCC1)(c1ccccc1)C1CCCCC1 (centres undefined)
not listed: [13] | [17] | [18] | [19]
inactive: all other assays above

CCc1ccccc1
not listed: [18] | [19] | [20]
inactive: all other assays above

CCC(=O)C1CC(C(C)C)CC=C1C (centres undefined)
not listed: [13] | [14] | [15] | [16] | [18] | [19]
inactive: all other assays above

NC(=O)c1ccncc1
not listed: [6] | [10] | [15] | [18] | [19]
inactive: all other assays above

CCOC(=O)c1ccc(I)cc1
inactive: all assays above

CCN(CC)CCNC(=O)COc1ccc(OC)cc1
not listed: [13] | [16]
inactive: all other assays above

O[C@@H]1CO[C@H]2[C@@H]1OC[C@@H]2O
not listed: [6]
inactive: all other assays above

CC(=O)OCC[N+](C)(C)C
not listed: [6]
inactive: all other assays above

N#CCc1ccc(Cl)cc1Cl
not listed: [13] | [15] | [16] | [18] | [19]
inactive: all other assays above

CC(CCC(=O)O)C(=O)O (centres undefined)
not listed: [6] | [14] | [15]
inactive: all other assays above

CCCCCCCC/C=C\CCCCCCCCO
not listed: [6] | [18] | [19]
inactive: all other assays above

O=C(Cn1ccnc1[N+](=O)[O-])NCCO
not listed: [6] | [17]
inactive: all other assays above

FC(F)(F)c1ccccc1Cl
not listed: [16] | [20]
inactive: all other assays above
